According to PubChem BioAssay (NCI):
The panel holds about 83,000 compounds, 20% with a hit somewhere; the sample as a whole holds those more often.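 How to read the values: 0–100, growth inhibition (40 = 60% inhibited); 0, no net growth; -100 to 0, cell death (-40 = 40% of starting cells died; -100 = all dead).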 Values without a mark were called inactive. Activity calls are given as the source filed them. The calls were made as follows: active = growth percent below 10; inactive = the rest.

Columns and labels:
Assay in all cases: NCI-60 one-dose screen, 48 h (100 = growth as untreated, 0 = no growth, -100 = all killed)
Details in all cases: 10 µM
EKVX NSCLC = tested on: EKVX NSCLC
SN12C renal = tested on: SN12C renal
UO-31 renal = tested on: UO-31 renal
TK-10 renal = tested on: TK-10 renal
ACHN renal = tested on: ACHN renal
CAKI-1 renal = tested on: CAKI-1 renal
A498 renal = tested on: A498 renal
CCRF-CEM leukemia = tested on: CCRF-CEM leukemia
MOLT-4 leukemia = tested on: MOLT-4 leukemia
SR leukemia = tested on: SR leukemia
OVCAR-8 ovarian = tested on: OVCAR-8 ovarian
OVCAR-5 ovarian = tested on: OVCAR-5 ovarian
OVCAR-4 ovarian = tested on: OVCAR-4 ovarian
SK-OV-3 ovarian = tested on: SK-OV-3 ovarian
IGROV1 ovarian = tested on: IGROV1 ovarian
OVCAR-3 ovarian = tested on: OVCAR-3 ovarian
HS 578T breast = tested on: HS 578T breast
NCI/ADR-RES ovarian = tested on: NCI/ADR-RES ovarian
RPMI-8226 leukemia = tested on: RPMI-8226 leukemia

Row | SMILES | growth (EKVX NSCLC) | growth (SN12C renal) | growth (UO-31 renal) | growth (TK-10 renal) | growth (ACHN renal) | growth (CAKI-1 renal) | growth (A498 renal) | growth (CCRF-CEM leukemia) | growth (MOLT-4 leukemia) | growth (SR leukemia) | growth (OVCAR-8 ovarian) | growth (OVCAR-5 ovarian) | growth (OVCAR-4 ovarian) | growth (SK-OV-3 ovarian) | growth (IGROV1 ovarian) | growth (OVCAR-3 ovarian) | growth (HS 578T breast) | growth (NCI/ADR-RES ovarian) | growth (RPMI-8226 leukemia)
1 | COc1ccc(-c2cc(C(=O)N=Nc3c(O)[nH]c4ccccc34)c3ccccc3n2)cc1 | -12.7% (active) | -38.8% (active) | 24.5% | 19.2% | -64.2% (active) | -58.8% (active) | 112% | 49% | 45.1% | 22.8% | -28.6% (active) | 18.2% | -36.7% (active) | 80.9% | -62.5% (active) | -93.2% (active) | 31.1% | -14.4% (active) | –
2 | Nc1cccnc1/C=N/NC(=S)NCCNC(=O)c1ccc(-n2nc(-c3ccccc3O)nc2-c2ccccc2O)cc1 | 2.53% (active) | 5.7% (active) | -3.95% (active) | 12.3% | 2.89% (active) | 4.97% (active) | 73.7% | -6.46% (active) | 11.8% | – | 14.6% | 26.3% | 22.1% | 17.1% | 12.5% | 39.6% | 34.6% | 67.4% | -3.08% (active)
3 | CC(C)NC(=O)c1cc(-c2ccc(NC(=O)Nc3ccc(N4CCN(C)CC4)c(C(F)(F)F)c3)cc2)nc2cccnc12 | -92.4% (active) | -92.9% (active) | -97.4% (active) | -93.6% (active) | -100% (active) | -93.6% (active) | -97.7% (active) | -43.6% (active) | – | – | -81.4% (active) | – | -87.8% (active) | -93.1% (active) | -86.9% (active) | -84.9% (active) | -42.1% (active) | -61.7% (active) | -37.5% (active)
4 | Cc1ccc(/C=C/C(=O)c2ccc(S(=O)(=O)NCCNc3nc(Nc4ccc(F)cc4)nc(N(C)C)n3)cc2)cc1 | 30.7% | -83.9% (active) | 36.8% | 100% | 11.9% | 29.3% | 37.3% | 17.6% | 10.1% | 1.14% (active) | 3.72% (active) | 39.2% | 21.8% | 94.7% | 52.1% | -55.9% (active) | 68.8% | 14.7% | 4.72% (active)
5 | N#Cc1ccc(-c2nn(-c3ccc(C(=O)O)cc3)cc2CNc2ccc(Cl)cc2)cc1 | 67.8% | 82.2% | 61.8% | 108% | 74.6% | 71.2% | 111% | 77.5% | 68.8% | 82.8% | 74.4% | 111% | 85.2% | 123% | 91.5% | 70.3% | 88.6% | 67.7% | 66.4%
6 | O=c1[nH]c2ccccc2cc1CSc1ccc(Nc2nccc(-c3ccc4ccccc4c3)n2)cc1 | 68.1% | 54.1% | 93.7% | 78.8% | 79.5% | 72.6% | 82% | 79.9% | 75.1% | 80.7% | -28% (active) | 62.9% | -13.6% (active) | 116% | 73.9% | 13.1% | 60.6% | 24.4% | 67.5%
7 | O=c1[nH]c2ccccc2cc1CSc1ccc(Nc2nccc(-c3ccc(C(F)(F)F)cc3)n2)cc1 | 7.65% (active) | -19.7% (active) | 5.37% (active) | -6.8% (active) | -29.1% (active) | 12.7% | -50.2% (active) | 75% | 55.6% | 64.7% | -25.9% (active) | 36% | -60.3% (active) | 79.5% | 35.7% | -61.1% (active) | -8.2% (active) | 11.9% | 69.5%
8 | C#Cc1ccc(S(=O)(=O)Nc2cccc(-c3csc(NC(C)=O)n3)c2)cc1 | 57.9% | 79% | -81.1% (active) | 81.7% | 82.6% | 65.3% | 96% | 49.5% | – | – | 85.5% | 101% | 59.7% | 88.9% | 49.5% | 82.7% | 83.6% | 70.8% | 42.1%
9 | Clc1cccc(N/N=C/c2c[nH]c3ccccc23)n1 | 32.4% | 16.8% | 10.4% | 71.7% | 44.7% | 35.5% | 75.7% | 8.71% (active) | 23.8% | 13.7% | 41% | 52.2% | 41.3% | 63.7% | -4.86% (active) | -12.6% (active) | 28.5% | -4.45% (active) | 4.05% (active)
10 | COC(=O)C[C@](O)(CCCC(C)(C)O)C(=O)O[C@H]1C(OC)=C[C@@]23CCC(=O)N2CCc2cc4c(cc2[C@@H]13)OCO4 | 103% | 115% | 65% | 101% | 101% | 94.3% | 76.6% | 101% | 73.4% | 80.6% | 107% | 102% | 90.1% | 103% | 93% | 94.8% | 87.9% | 102% | 106%
11 | CCOC(=O)C1=C(N)N(c2ccccc2)C2=C(C(=O)CC(C)(C)C2)C1c1ccccc1OC (centres undefined) | 91.9% | 92.6% | 74.4% | 106% | 103% | 97.2% | 98.7% | 100% | 105% | 95% | 108% | 103% | 102% | 98.2% | 96.9% | 112% | 106% | 96.6% | 100%
12 | CN1CCc2c(sc3ncnc(N/N=C/c4ccc5ccccc5c4)c23)C1 | 90.4% | 72.4% | 60.5% | 110% | 67.2% | 78.2% | 106% | 40.6% | 63.6% | 9.62% (active) | 78.6% | 88.6% | 73.9% | 96.1% | 87.9% | 75% | 62.3% | 76.7% | 42.6%
13 | O=C(O)CCCCCCCCCCN1C(=O)/C(=C/c2cnc(-c3ccccc3)s2)SC1=S | 52.8% | 30.1% | 77.5% | 150% | 70.3% | 61.6% | 99.8% | – | 39.1% | – | 61.4% | – | 96.1% | 130% | 95% | 102% | 117% | 57.5% | 86.5%
14 | COC(=O)C(Cc1ccc(O)c(O)c1)NC(=O)C(CSC/C=C(\C)CCCC(C)CCCC(C)CCCC(C)C)NC(C)=O (centres undefined) | 47% | 26.3% | 43.7% | 45.3% | 31.4% | 28.4% | 102% | – | 7.78% (active) | – | 10.8% | 28% | 19.7% | 41.7% | 17.4% | 34.8% | 25.5% | 73.8% | -5.06% (active)
15 | CC1=N/C(=C\c2ccc(N(C)C)cc2)C(=O)N1CCc1ccc(S(N)(=O)=O)cc1 | 95.2% | – | 87.9% | 110% | 105% | 88.3% | 102% | 88.4% | 93.6% | 86.4% | – | 116% | 99.7% | 95.3% | 103% | 109% | 91.6% | 96.6% | 87.1%
16 | O=C(c1ccc(O)cc1)C1[C@H](c2ccccc2Br)[C@@H](c2ccccc2)NC12C(=O)Nc1ccc(Cl)cc12 (some centres undefined) | 10.5% | -46.3% (active) | 13.6% | 7.92% (active) | 2.5% (active) | 8.16% (active) | 9.06% (active) | 4.97% (active) | -16.2% (active) | – | 4.97% (active) | -2.71% (active) | 17% | 29.6% | 7.88% (active) | -46.2% (active) | 5.54% (active) | 11.2% | 4.84% (active)
